MazF activator: activators of E. coli MazEF toxin-antitoxin RNase. P0AE70. FAM/BHQ RNA-DNA oligo cleavage fluorescence, 5 h. activation, % at 20 µM. actives 0.32% (n = 350,000). AID 504720; in the data active means activation above about 50%
BoNT-A LC inh2: blocks Botulinum neurotoxin A light chain protease; actives 0.17% (n = 360,000); multiplex microsphere protease substrate cleavage, flow cytometry; AID 588499; inhibition, % at 10 µM; further: plate controls were buffer without enzyme for full effect and enzyme alone for no effect
Bead autofluor: flagged as autofluorescent in microsphere protease counterscreen. fluorescence intensity (no concentration beside the values). actives 3.1% (n = 360,000). compound autofluorescence counterscreen, microsphere flow cytometry; active compounds read high. AID 624483; in the data active means fluorescence intensity above about 16000; inconclusive means no clear call, values can overlap the other calls
Anthrax LF inh2: inhibitors of Bacillus anthracis lethal factor protease. P15917. multiplex microsphere protease cleavage assay, LF. inhibition, % at 10 µM. actives 0.12% (n = 360,000); further: plate controls were buffer without enzyme for full effect and enzyme alone for no effect
BoNT-F LC inh: blocks Botulinum neurotoxin F light chain protease; Multiplex microsphere protease cleavage assay, flow cytometry; inhibition, % at 10 µM; actives 0.22% (n = 360,000); AID 588497; in the data active means inhibition above about 35%, passing the limit was not always enough; inconclusive means no clear call, values can overlap the other calls; further: plate controls were buffer without enzyme for full effect and enzyme alone for no effect
An asterisk follows results filed as active; i = inactive; ? = inconclusive; · = no result given. Compounds with a hit are over-represented: about 3.7% of the library has one in this group of screens. Unless noted, no stated cut-off is given here; in the data, active means inhibition above about 30%; inconclusive means no clear call, values can overlap the other calls; inactive means below that.

SMILES | MazF activator | BoNT-A LC inh2 | Bead autofluor | Anthrax LF inh2 | BoNT-F LC inh
Oc1c(N=Nc2ccccn2)ccc2ccccc12 | 3 | 36* | 6158 | 12 | -17
CCOC(=O)c1c(N)nn(C(=O)c2ccccc2F)c1-c1ccc(OC)cc1 | 2 | -1 | 3958 | -1 | 1
O=C(OCc1ccccc1)C1CCCN1C(=O)c1cccs1 (centres undefined) | 1 | 0 | 3512 | -1 | 0
CC(CCc1ccccc1)NS(=O)(=O)c1ccccc1Cl (centres undefined) | 8 | 0 | 3835 | -7 | 15
COc1ccc(OP(=O)(Nc2ccccc2)Nc2ccccc2)cc1 | 6 | 16 | 17088* | -13 | 14
CC12CN3CC(C)(CN(C1)C3c1cccs1)C2O (centres undefined) | 7 | -3 | 17129* | -4 | -7
O=C(c1ccco1)N1CCCC(c2nc(-c3ccc(S(=O)(=O)NCc4ccccc4)cc3)no2)C1 (centres undefined) | -5 | 2 | 22212* | 0 | 1
O=C(O)c1ccc(-n2nnnc2SCc2ccccc2)cc1 | -11 | 0 | 9113 | 4 | -1
COc1ccc(CC(C)N2CCN(Cc3ccccc3)CC2)c(OC)c1 (centres undefined) | 3 | 8 | 18004* | -1 | 10
COc1ccc(S(=O)(=O)Nc2ccc3c(c2)C(=O)N([C@H](C)CO)C[C@H](C)[C@@H](CN(C)S(=O)(=O)c2cccs2)O3)cc1 | 54* | 0 | 3090 | -6 | 1
CCOC(=O)c1oc2ccccc2c1NC(=O)c1ccc2c(c1)OCO2 | -1 | -4 | 24146* | -2 | -5
Cn1cc(/C=C2\SC(=S)N(NC(=O)c3ccccc3Cl)C2=O)c2ccccc21 | -62 | 26 | 3678 | 23 | 9
O=C(Cc1cccc(NC(=O)C2CCN(C(=O)c3ccccc3)CC2)c1)Nc1cccc(C(=O)N2CCCCC2)c1 | 2 | 0 | 3397 | 4 | -1
CCOc1ccccc1C(=O)Oc1cc(C)[nH]c(=O)c1[N+](=O)[O-] | 9 | 0 | 5728 | -2 | -6
Cc1ccccc1OCc1nnc(SCC(=O)NCc2ccccc2)n1C | -4 | 0 | 3884 | 3 | 1
O=C(NNC(=O)c1ccc(Br)s1)c1ccc(F)c(S(=O)(=O)N2CCOCC2)c1 | 2 | 0 | 3608 | -8 | -6
O=C(CC1SC(=O)N(c2ccccc2)C1=O)Nc1ccccc1 (centres undefined) | -15 | 1 | 21831* | -3 | -4
COc1ccccc1OCC(=O)Nc1ccccn1 | 5 | 1 | 22764* | 1 | 2
COc1ccc(CCNC2CC(=O)N(CCc3ccccc3)C2=O)cc1OC (centres undefined) | -8 | 0 | 7895 | 0 | 1
O=[N+]([O-])/C=C\c1ccc(N2CCCC2)c(F)c1 | -7 | 60* | 9527 | 32* | 21
O=C(NCC(c1ccco1)N1CCCCC1)c1cc2c(s1)CCCC2 (centres undefined) | -6 | 0 | 5300 | 2 | -6
Cc1noc(C)c1C(=O)N1CCC(Cc2ccccc2)CC1 | -2 | ? | 22708* | 1 | 1
Cc1nc(Nc2ccccc2)[nH]c(=O)c1CCC(C)C | -3 | -1 | 9772 | -9 | 11
CC(C)(C)OC(=O)N1CCC(C(=O)N2CCC[C@H]2C(=O)O)CC1 | 6 | 3 | 20337* | 0 | 6
O=C(Nn1c(-c2ccncc2)nc2ccccc2c1=O)c1ccc([N+](=O)[O-])cc1Cl | 9 | 0 | 4586 | -1 | 5
SMILES | MazF activator | BoNT-A LC inh2 | Bead autofluor | Anthrax LF inh2 | BoNT-F LC inh
OC(Cn1ccnc1)c1ccc(Cl)cc1Cl (centres undefined) | 159* | 0 | 2383 | -1 | -4
CCNC(=S)N/N=C/c1ccc(OCCOc2ccccc2C)cc1 | -15 | 1 | 23540* | 4 | -1
CC1(C)CC(=O)C2=C(C1)OC(N)=C(C#N)C21CCN(Cc2ccccc2)CC1 | 50* | -3 | 14003 | 4 | 4
COc1ccc(OC(C)C(=O)NC2CCCCCC2)cc1 (centres undefined) | -15 | 0 | 5912 | 0 | 10
COc1ccc(/C=N/Nc2nnc(-c3ncc[nH]3)c3ccccc23)cc1 | -2 | -1 | 21400* | 1 | 1
CCCCCCc1cc2cc(-c3nnc(-c4ccccc4OC)o3)c(=O)oc2cc1O | -164 | ? | 22218* | 4 | 0
O=C(Cc1ccccc1)NCc1ccc2c(c1)OCO2 | 5 | 0 | 3417 | -1 | 1
COc1ccccc1NCc1nnc(-c2ccccc2)o1 | -1 | 1 | 3463 | 2 | 19
CCSc1nnc(NC(=O)C2(C)Cc3ccccc3C(=O)O2)s1 (centres undefined) | -7 | 5 | 17590* | -12 | 6
Cc1oc(-c2ccc3c(c2)OCCO3)cc1C(=O)O | 2 | 0 | 9609 | 0 | -1
C[C@H](OC(=O)N1CCN(C(c2ccccc2)c2ccccc2)CC1)[C@@H]1O[C@@]2(C)CCC[C@H]1O2 | -2 | -1 | 3332 | -11 | -10
